In all, about 310,000 compounds went through this assay and about 14,000 (4.5%) showed an effect of 50% or more. The effect is printed as a negative number. This excerpt belongs to a sample that is enriched for strong results.
target: human ether-à-go-go-related gene (hERG) potassium channel (human, UniProt Q12809); test: primary screen, population patch clamp on CHO cells stably expressing hERG; higher = less effect of the substance
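Further: peak tail current of the secondary pulse compared with the same well before compound.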

Sequence of human ether-à-go-go-related gene (hERG) potassium channel (Q12809 whole entry, looked up): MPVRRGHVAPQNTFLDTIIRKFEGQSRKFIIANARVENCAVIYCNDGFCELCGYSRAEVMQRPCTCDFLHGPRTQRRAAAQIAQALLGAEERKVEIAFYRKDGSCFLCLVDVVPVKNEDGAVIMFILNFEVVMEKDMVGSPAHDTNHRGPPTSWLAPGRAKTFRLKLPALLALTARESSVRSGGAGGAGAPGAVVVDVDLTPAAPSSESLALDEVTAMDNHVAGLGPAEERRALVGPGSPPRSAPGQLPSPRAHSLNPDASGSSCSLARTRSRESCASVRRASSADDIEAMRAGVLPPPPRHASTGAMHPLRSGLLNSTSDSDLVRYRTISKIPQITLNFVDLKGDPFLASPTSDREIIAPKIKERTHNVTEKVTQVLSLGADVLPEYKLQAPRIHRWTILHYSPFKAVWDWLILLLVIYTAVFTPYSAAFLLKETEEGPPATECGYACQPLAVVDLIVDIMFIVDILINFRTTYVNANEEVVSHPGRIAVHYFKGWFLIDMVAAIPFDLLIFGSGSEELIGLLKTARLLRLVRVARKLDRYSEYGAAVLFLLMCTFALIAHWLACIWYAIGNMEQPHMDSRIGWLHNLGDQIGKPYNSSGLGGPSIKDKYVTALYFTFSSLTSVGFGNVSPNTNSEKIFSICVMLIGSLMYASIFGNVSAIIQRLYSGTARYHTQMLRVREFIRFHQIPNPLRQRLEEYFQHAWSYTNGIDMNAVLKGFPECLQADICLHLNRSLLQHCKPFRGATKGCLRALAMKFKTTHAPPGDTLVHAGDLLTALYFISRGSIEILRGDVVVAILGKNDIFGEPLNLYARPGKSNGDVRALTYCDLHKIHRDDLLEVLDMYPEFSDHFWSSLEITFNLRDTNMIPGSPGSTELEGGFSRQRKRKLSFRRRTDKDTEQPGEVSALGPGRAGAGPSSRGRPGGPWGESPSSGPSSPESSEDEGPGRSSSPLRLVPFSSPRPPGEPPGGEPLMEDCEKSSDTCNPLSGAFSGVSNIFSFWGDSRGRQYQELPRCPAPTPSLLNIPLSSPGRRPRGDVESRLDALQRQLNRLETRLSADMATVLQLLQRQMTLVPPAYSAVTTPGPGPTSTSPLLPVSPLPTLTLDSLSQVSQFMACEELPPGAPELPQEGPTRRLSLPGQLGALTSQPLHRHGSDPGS

| SMILES | hERG current change (%, negative = inhibition) at 10uM |
| --- | --- |
| COc1cc(C(=O)N2CCC(c3nc(-c4cccnc4)no3)CC2)cc(OC)c1OC | -8.08% |
| CCOc1ccccc1NC(=O)c1cc(C(=O)c2cc(OC)ccc2O)coc1=N | -20.3% |
| COc1ccc(/C=N/NC(=O)CSc2ccccn2)cc1OC | 2.42% |
| CN(CC(=O)NCCN1CCN(Cc2ccccc2)CC1)S(=O)(=O)c1cccc2nsnc12 | -25.4% |
| CC(=O)Nc1ccc(S(=O)(=O)Nc2c(C)nn(-c3ccccc3)c2C)cc1 | -7.68% |
| CC(=O)c1cnc2c(-c3ccc(Cl)cc3)cnn2c1C | -1.45% |
| COc1ccc(N(CC(=O)Nc2cccnc2)S(=O)(=O)c2ccc(C)cc2)cc1Cl | -16.9% |
| O=C(CS(=O)(=O)c1c[nH]c2ccccc12)NC1CCCCC1 | -8.19% |
| CCC[N+]12CCC(CC1)C(=C(c1ccccc1)c1ccccc1)C2.[Br-] | -70.1% |
| CCOC(=O)N1CCC(NC(=O)CSCc2nc(-c3ccc(OC)c(OC)c3)oc2C)CC1 | -2.5% |
| c1nc(N2CCOCC2)c2c3c(sc2n1)CCCC3 | -7.14% |
| CC(C)Cn1c(C(C)C)nc([N+](=O)[O-])c1Sc1ccc(Cl)cn1 | -6.57% |
| CC(C)(C)CC(=O)Nc1nnc(SCC(=O)NC2CCCCC2)s1 | -36.5% |
| O=C(c1ccccc1)c1ccc(OCC(O)CN2CCOCC2)cc1 (stereo not shown) | -10.8% |
| COc1ccc(CN2CC3CC(C2)c2cccc(=O)n2C3)cc1OC (stereo not shown) | -5.24% |
| N#C/C(=C\c1c(N2CCCCC2)nc2ccccn2c1=O)S(=O)(=O)c1ccccc1 | -40.7% |
| O=C(Nc1ccc(Br)cc1)C1CCCC1 | 9.31% |
| CCN1C[C@]2(C)CC[C@H](OC)[C@]34C2[C@H](OC(C)=O)[C@@]2(OCO[C@@]25C[C@H](OC)[C@H]2C[C@]3(O)C5[C@H]2OC)[C@@H]14 | 39.8% |
| C#CCOc1ccc(/C=C2/C(=O)ON=C2C)cc1Cl | 10.9% |
| Cc1nn(-c2ccccc2)c(C)c1NC(=O)COC(=O)c1cccc(OC(F)F)c1 | -38.1% |
| Brc1nc(-c2ccccc2)nc(-c2ccccc2)c1Br | -5.38% |
| CC(=O)c1ccccc1NS(=O)(=O)c1cccc2nonc12 | -52.2% |

| SMILES | hERG current change (%, negative = inhibition) at 10uM |
| --- | --- |
| CC1=CC=CC2=N/C(=N\S(=O)(=O)c3ccc(F)cc3F)c3ccccc3CN12 | -20.3% |
| COc1ccccc1CCNC(=O)c1ccc(OC)c(OC2CCN(C(C)C)CC2)c1 | -46.3% |
| CC(C)C(=O)NC(Nc1cccc2cccnc12)C(Cl)(Cl)Cl (stereo not shown) | -17.8% |
| COc1ccc(C(=O)N/C(=C/c2ccc(Cl)cc2)C(=O)NCc2ccncc2)cc1 | -65.4% |
| CCCn1c(SCc2nc(-c3cccs3)no2)nnc1-c1ccncc1 | -4.13% |
| CSCCC(NC(=O)COc1ccccc1)C(=O)N1CCN(c2ccccc2)CC1 (stereo not shown) | -51.9% |
| COc1ccc(CNC(=O)CN(Cc2ccccc2OC)C(=O)c2csnn2)cc1 | -29% |
| COc1ccc(N=Cc2c(O)n(-c3ccc(OC)cc3)c(=O)c3ccccc23)cc1 | 15.2% |
| CCC(C)c1ccccc1NC(=O)C(C)N(C)Cc1cccc(OC)c1.O=C(O)C(=O)O (stereo not shown) | 11.8% |
| Cl.OCCCCNCc1ccc(OCc2ccccc2Cl)cc1 | -15.9% |
| O=C(O)c1ccc(S(=O)(=O)N2CCC3(CC2)CC(=O)c2ccccc2O3)cc1 | 11.5% |
| Nc1nc2n(n1)C(c1ccccc1)CC(c1ccc(F)cc1)N2 (stereo not shown) | -10.1% |
| COc1ccc(OCC(=O)Nc2ccc3c(c2)n(C)c(=O)n3C)cc1 | -3.51% |
| O=C(N/N=C\c1c(O)ccc2ccccc12)c1ccc(O)cc1 | 14.3% |
| CCC(C)NC(=O)c1ccccc1NC(=O)Nc1ccccc1 (stereo not shown) | 3.24% |
| COc1ccc(-c2noc(C(C)NS(=O)(=O)c3ccc(NC(C)=O)cc3)n2)cc1 (stereo not shown) | 17.5% |
| COc1cccc(CN2CCN(Cc3ccc4c(c3)OCCO4)CC2CCO)c1 (stereo not shown) | -7.1% |
| CCc1nc2ccccc2n1CCc1ccccc1.Cl | -16.6% |
| Cn1c(SCc2ccc(Br)cc2)nc2c(c1=O)SCC2 | -18.6% |
| CCN(CC)S(=O)(=O)c1cccc(-c2nnc(SCc3nnc(-c4cccs4)o3)n2N)c1 | -44.3% |
| CS(=O)(=O)O.OC(c1cc(C(F)(F)F)nc2c(Cl)cc(Cl)cc12)C1CCCCN1 (stereo not shown) | -23.8% |
| CC(C)N(C1=CC(=O)OC12CCCCC2)C(C)C | -0.582% |

| SMILES | hERG current change (%, negative = inhibition) at 10uM |
| --- | --- |
| Cc1ccc(S(=O)(=O)N2CCCN(C(=O)CNC(=O)c3cccc(C)c3)CC2)cc1 | -54.3% |
| CC(C)N1CCc2c(sc(NC(=O)Cc3ccccc3)c2C#N)C1.Cl | -16% |
| Cc1ccc(S(=O)(=O)N2CCN(C(=O)c3ccccn3)CC2)cc1 | 9.2% |
| Nc1c2c(nc3ccn(-c4ccccc4)c(=O)c13)CCCCC2 | -58.8% |
| COc1ccc(C(=O)CC(=O)Nc2ccc([N+](=O)[O-])cc2)cc1 | -1.39% |
| NS(=O)(=O)c1cccc(-n2cnnn2)c1 | -6.93% |
| CC(c1nnc(SCC(=O)NC(=O)NCc2ccco2)n1-c1ccc(Cl)cc1)N(C)C (stereo not shown) | -8.66% |
| S=C(Nc1ccc(Oc2ccccc2)cc1)N(CCCN1CCOCC1)Cc1ccccn1 | -70% |
| COc1ccccc1N1CCN(CCCNC(=O)Nc2ccccc2C)CC1 | -33.7% |
| Cc1ccccc1Nc1ncnc2c1cnn2Cc1ccccc1 | -10.8% |
| COC(=O)c1ccc(CN2CCCCC2)cc1 | 1.45% |
| COc1ccc(NC(=O)c2sc3nc(C)nc(N4CCN(c5ccccn5)CC4)c3c2C)cc1Cl | -3.04% |
| CCn1cc(S(=O)(=O)NC(C)c2cc(OC)ccc2OC)cn1 (stereo not shown) | 1.25% |
| Cn1ccnc1C1CCCCN1Cc1nc(-c2ccc3c(c2)OCO3)no1 (stereo not shown) | -7.65% |
| Cc1ccc(O)c(C(CC(=O)NC(C)C)c2ccccc2)c1 (stereo not shown) | 6.85% |
| COc1cc(OC)c(OC)cc1CN1CCN(C(=O)COc2ccc3ccccc3c2)CC1.O=C(O)C(=O)O | -36.4% |
| OCCC1CN(Cc2cccc3nonc23)CCN1Cc1ccsc1 (stereo not shown) | -52.6% |
| CN(C)CCOC(=O)C12CC3(C)CC(C)(CC(C)(C3)C1)C2.Cl | -7.13% |
| O=C(NC1CCN(C(=S)NCc2ccco2)CC1)c1cccc(F)c1 | -47.1% |
| C=CCC(=O)NC1CCCc2c1cnn2-c1cc(F)cc(F)c1 (stereo not shown) | -75.7% |
| NNc1nnnc2c1sc1nc(N3CCOCC3)c3c(c12)CCCC3 | 5.3% |
| OCCC1CN(Cc2ccon2)CCN1Cc1ccc(F)c(F)c1 (stereo not shown) | -13.9% |

| SMILES | hERG current change (%, negative = inhibition) at 10uM |
| --- | --- |
| c1cc(-c2nnn(CCOCCn3nnc(-c4ccncc4)n3)n2)ccn1 | -0.329% |
| [Cl-].c1ccc(Cc2cc[n+](Cc3ccccc3)cc2)cc1 | 4.13% |
| COc1ccc(C(=O)Nc2ccc3nc(N4CCCCC4)cc(C)c3c2)cc1OC | -56.8% |
| COC(=O)c1cc2occc2n1CC(=O)Nc1ccc(OC)c(OC)c1OC | 0.151% |
| Cc1cccc(-c2ncc(CN3CCC(CO)(CCCc4ccccc4)CC3)cn2)c1 | -54.1% |
| COc1cc(C(C)=O)ccc1OCC(O)CN1CCN(c2ccc(C)cc2C)CC1 (stereo not shown) | -58.3% |
| CCC(NC(=O)COc1ccc([N+](=O)[O-])cc1)c1ccccc1 (stereo not shown) | -50.7% |
| COc1ccccc1C(=O)NCC1(c2ccccc2)CCCC1 | 1.65% |
| COc1cc(CNCc2ccccn2)ccc1OCC(N)=O.Cl | -0.0507% |
| COC(=O)CCC(=O)OC1(C)C(=O)C2=CN(C3CCCC3)C(c3ccc(OC)cc3)=CC2=C(Br)C1=O (stereo not shown) | -52.6% |
| CC(NC(=O)CCNC(=O)c1ccc(Br)cc1)c1ccc(S(N)(=O)=O)cc1 (stereo not shown) | 15.3% |
| O=C(NCc1ccc(Cl)c(Cl)c1)c1ccc2c(c1)OCO2 | -10.7% |
| Cc1ccccc1C(=O)NC1CCN(CC(=O)Nc2ccccc2Cl)CC1 | -14.4% |
| COc1cccc(CC(=O)N2CCCC(CO)(Cc3ccc(F)cc3F)C2)c1 (stereo not shown) | -0.432% |
| O=c1c2[nH]c3ccccc3c2ncn1CCN1CCOCC1 | 4.87% |
| O=c1[nH]cnc2c1c(-c1ccccc1)cn2-c1ccccc1 | 12.1% |
| Cc1ccc(C(=O)N/C(=C\c2cccs2)C(=O)NCCCn2ccnc2)cc1C | -61% |
| Cc1cc(Cl)ccc1OCCCC(=O)N1CCN(C)CC1 | -30% |
| COc1ccc(-c2nc(CSCC(=O)NC3CCN(Cc4ccccc4)CC3)c(C)o2)cc1OC | -40.9% |
| N#Cc1nc(-c2ccc(OCc3ccc(Cl)cc3)cc2)oc1NCCCn1ccnc1 | 5.77% |
| COc1ccc2c(COC(=O)CNC(=O)C34CC5CC(CC(C5)C3)C4)cc(=O)oc2c1 | -31.4% |
| O=C(CN1CCOCC1)Nc1ccc(F)cc1 | 2.97% |

From PMC4336329 (PLoS ONE, 2015)
